About 2,000 (36%) of roughly 5,500 compounds were called active. Not shown: some 18% with an inconclusive outcome. Rule as the data show it: active = normalized growth mostly below about 0.91 (no sharp cut-off); inconclusive = no clear call, values can overlap the other calls; inactive = mostly above about 0.92. This is one part of the list.
Assay: chemical genetic growth profiling, strain panel (AID 1159580);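 also: tested at 20 µM; growth read once vehicle control cultures reached saturation at 30 °C; 1 = growth at the plate median or of vehicle wells; lower values mean less growth of the strain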
Details: S. cerevisiae deletion strains, growth OD

Measured: normalized growth

OC(=Cc1nc2ccccc2nc1C=C(O)c1ccc(Cl)cc1)c1ccc(Cl)cc1
inactive: locus YAR019C, strain CDC15, hits give low values 0.993 | locus YBL105C, strain PKC1, hits give low values 0.974 | locus YBR135W, strain CKS1, hits give low values 0.983 | locus YBR136W, strain MEC1, hits give low values 0.967 | locus YBR160W, strain CDC28, hits give low values 0.984 | locus YDL017W, strain CDC7, hits give low values 0.98 | locus YDL028C, strain MPS1, hits give low values 0.97 | locus YDL101C, strain DUN1, hits give low values 0.977 | locus YDL108W, strain KIN28, hits give low values 0.961 | locus YDL132W, strain cdc53, hits give low values 0.995 | locus YDL214C, strain PRR2, hits give low values 0.895 | locus YDR052C, strain DBF4, hits give low values 0.981 | locus YDR054C, strain cdc34, hits give low values 0.972 | locus YDR226W, strain ADK1, hits give low values 0.969 | locus YDR477W, strain SNF1, hits give low values 0.856 | locus YER123W, strain YCK3, hits give low values 0.85 | locus YER133W, strain GLC7, hits give low values 0.9 | locus YFL009W, strain cdc4, hits give low values 0.976 | locus YFL029C, strain CAK1, hits give low values 0.976 | locus YFR003C, strain YPI1, hits give low values 0.978 | locus YFR019W, strain FAB1, hits give low values 0.918 | locus YFR028C, strain CDC14, hits give low values 0.987 | locus YGR040W, strain KSS1, hits give low values 0.855 | locus YGR052W, strain FMP48, hits give low values 0.903 | locus YGR092W, strain DBF2, hits give low values 0.793 | locus YHR030C, strain SLT2, hits give low values 0.874 | locus YHR079C, strain IRE1, hits give low values 0.96 | locus YHR082C, strain KSP1, hits give low values 0.851 | locus YHR205W, strain SCH9, hits give low values 0.882 | locus YIL147C, strain SLN1, hits give low values 0.958 | locus YJL095W, strain BCK1, hits give low values 0.933 | locus YJL128C, strain PBS2, hits give low values 0.965 | locus YJL157C, strain FAR1, hits give low values 0.84 | locus YJR016C, strain ILV3, hits give low values 0.977 | locus YJR066W, strain TOR1 (second series), hits give low values 0.852 | locus YJR066W, strain TOR1, hits give low values 0.889 | locus YKL048C, strain ELM1, hits give low values 0.868 | locus YKL067W, strain YNK1, hits give low values 0.871 | locus YKL101W, strain HSL1, hits give low values 0.8 | locus YKL193C, strain SDS22, hits give low values 1 | locus YKL203C, strain TOR2, hits give low values 0.932 | locus YLR113W, strain HOG1, hits give low values 0.902 | locus YLR133W, strain CKI1, hits give low values 0.884 | locus YLR403W, strain SFP1, hits give low values 0.904 | locus YML070W, strain DAK1, hits give low values 0.855 | locus YMR001C, strain CDC5, hits give low values 0.992 | locus YMR205C, strain PFK2 (second series), hits give low values 0.859 | locus YMR277W, strain FCP1, hits give low values 0.977 | locus YNL006W, strain LST8, hits give low values 0.982 | locus YNL020C, strain ARK1, hits give low values 0.851 | locus YNL161W, strain CBK1, hits give low values 0.983 | locus YNL183C, strain NPR1, hits give low values 0.921 | locus YNL207W, strain RIO2, hits give low values 0.966 | locus YNL222W, strain SSU72, hits give low values 0.982 | locus YNL307C, strain MCK1 (second series), hits give low values 0.823 | locus YOL078W, strain AVO1, hits give low values 0.982 | locus YOL136C, strain PFK27, hits give low values 0.867 | locus YOR061W, strain CKA2, hits give low values 0.769 | locus YOR119C, strain RIO1, hits give low values 0.921 | locus YOR231W, strain MKK1, hits give low values 0.936 | locus YOR329C, strain SCD5, hits give low values 0.983 | locus YPL031C, strain PHO85, hits give low values 0.843 | locus YPL153C, strain RAD53, hits give low values 0.862 | locus YPL204W, strain HRR25, hits give low values 0.89 | locus YPL209C, strain IPL1, hits give low values 0.979 | locus YPL256C, strain CLN2, hits give low values 0.941 | locus YPR025C, strain CCL1, hits give low values 0.979 | locus YPR106W, strain ISR1, hits give low values 0.962 | locus YPR111W, strain DBF20, hits give low values 0.954 | strain NNK1, hits give low values 0.96 | strain TSCII, hits give low values 0.989

Reference: PubChem BioAssay AID1159580 (chemical genetic matrix, 2015)
